Hit rate of the full screen: of about 69,000 compounds, about 10 (0.01%) showed an effect of 50% or more. Only a selection was taken, and strong results are over-represented in it overall.
Target: ClpP1P2 (Mycobacterium tuberculosis (strain ATCC 25618 / H37Rv)) (UniProt P9WPC5+P9WPC3)
Assay: in vitro assay to detect presence of AMC directly proportional to the activity of ClpP1P2. GHDDI collaboration.
Assay type: functional
Set-up: scale not given: direction of the effect not stated beside the values
Conditions: 50 µM

**Q.** `Fc1cnc(N2CCO[C@H]3CN(CC4CCOC4)C[C@H]32)nc1` (stereo not given in full) was tested. Which Percent Effect did it give?
**A.** -12.3%

**Q.** For `Cn1cc(C(=O)NC[C@H]2OC[C@@H]3CCN(C4CCOCC4)C[C@@H]32)cn1`, which Percent Effect is on record?
**A.** -8.58%

**Q.** How did the Percent Effect turn out when `CCN(Cc1nc2c(cnn2C)c(=O)[nH]1)Cc1cccs1` was run?
**A.** 61.1%

**Q.** `COCCN1C[C@@H]2[C@@H](OC)CCN(S(=O)(=O)c3cccnc3)[C@@H]2C1` was tested. Which Percent Effect did it give?
**A.** -10.6%

**Q.** How did the Percent Effect turn out when `CN(C)CCN1CCO[C@H]2CN(Cc3ccccn3)C[C@H]21` was run?
**A.** 1.87%

**Q.** `CNC(=O)[C@@H]1C[C@H]2CN(Cc3c(C)noc3C)C[C@H]2N1C(C)C` was tested. Which Percent Effect did it give?
**A.** -4.22%

**Q.** `CC(=O)N1CCC(c2cncc(N3CCOCC3)n2)CC1` was tested. Which Percent Effect did it give?
**A.** 55.4%

**Q.** Which Percent Effect does the source give for `CC(C)(C)c1ccc(CN2C[C@H]3C[C@H](O)C[C@H]3C2)c(OCC(N)=O)c1` here?
**A.** 2.62%

**Q.** Which Percent Effect does the source give for `Cc1cccc(CN2C(=O)CO[C@@H]3CN(C4CCOCC4)C[C@H]32)c1` here?
**A.** -8.98%

**Q.** With `O=C(NCc1ccccn1)[C@H]1COC[C@H]2CN(CC3CC3)C[C@H]21` as the compound, how does the Percent Effect read?
**A.** 7.53%

**Q.** For `COc1ccc(CC(=O)N2C[C@H]3CN(Cc4ccccn4)C[C@H]3C2)cc1`, which Percent Effect is on record?
**A.** -3.43%

**Q.** `O=C(c1ccncc1)N1C[C@@H]2OCCN(CCN3CCCC3)[C@@H]2C1` was tested. Which Percent Effect did it give?
**A.** -8.83%

**Q.** Which Percent Effect does the source give for `Cc1ncsc1CN1C[C@@H](OCC(=O)N(C)C)[C@H]2OCCC[C@H]21` here?
**A.** -2.89%

**Q.** How did the Percent Effect turn out when `COc1cc2c(cc1-c1nc3c(cnn3C(C)C(C)C)[nH]1)OCO2` (stereo not given) was run?
**A.** -3.85%

**Q.** With `CCS(=O)(=O)N1CCC[C@]2(C(=O)N(C)C)CN(c3ncccn3)C[C@@H]2C1` as the compound, how does the Percent Effect read?
**A.** 5.41%

**Q.** How did the Percent Effect turn out when `C[C@H]1C[C@H]2CN(C(=O)c3cccc4c3OCCO4)CC[C@H]2O1` was run?
**A.** -0.751%

**Q.** For `Cn1cc(CN2CC[C@@H]3[C@@H](CCC(=O)N3CCc3ccccc3)C2)cn1`, which Percent Effect is on record?
**A.** -11.2%

**Q.** For `Cc1cnc(CNC(=O)[C@@H]2CC[C@@H]3[C@@H](CCN3Cc3ccco3)O2)cn1`, which Percent Effect is on record?
**A.** -0.464%

**Q.** Which Percent Effect does the source give for `O=C(c1cccnc1)N1C[C@@H]2OCCN(CCN3CCCC3)[C@@H]2C1` here?
**A.** 4.78%

**Q.** For `CCS(=O)(=O)N1CC[C@@H]2[C@H](COCC3CC3)CN(C)C(=O)[C@@H]2CC1`, which Percent Effect is on record?
**A.** -4.29%

**Q.** `Cc1ccc(CN2CC[C@@H]3[C@@H]2CCN3C(=O)Cc2cccs2)o1` was tested. Which Percent Effect did it give?
**A.** 16.6%

**Q.** How did the Percent Effect turn out when `O=C(NC[C@]12COC[C@H]1CN(Cc1nccs1)C2)c1cscn1` was run?
**A.** 2.68%

**Q.** With `Cn1cc(N2CC[C@@H]3CN(Cc4ccncc4)C[C@H]3C2=O)cn1` as the compound, how does the Percent Effect read?
**A.** 6.53%

**Q.** Which Percent Effect does the source give for `Cc1ccc(CN2C[C@@H]3CCN(Cc4cccnc4)C(=O)[C@H]3C2)s1` here?
**A.** 13.6%

**Q.** How did the Percent Effect turn out when `COc1ccc(CN2C[C@H]3C[C@H](C(=O)Nc4cccnc4)[C@@H](C2)O3)cc1` was run?
**A.** 7.77%

**Q.** How did the Percent Effect turn out when `N#Cc1ccccc1CN1C[C@@H]2CC[C@H](C1)N(CC1CC1)C2=O` was run?
**A.** -3.85%

**Q.** For `Cc1ccc(CN2C[C@H]3CN(CC4CCN(C)CC4)C(=O)[C@H]3C2)s1`, which Percent Effect is on record?
**A.** -7.79%

**Q.** With `CN(C)C[C@]12COC[C@H]1CN(C(=O)Cc1ccc3c(c1)OCO3)C2` as the compound, how does the Percent Effect read?
**A.** 7.79%

**Q.** With `CN(C)C(=O)CO[C@H]1CN(Cc2ccoc2)[C@@H]2COC[C@H]12` as the compound, how does the Percent Effect read?
**A.** -6.93%

**Q.** How did the Percent Effect turn out when `Cc1nc(-c2ccc(CC(=O)N3CCN(C(=O)C4CC4)CC3)cc2)cs1` was run?
**A.** 7.62%

**Q.** For `CN(C)S(=O)(=O)N1C[C@H]2CCC[C@@]2(COCC2CC2)C1`, which Percent Effect is on record?
**A.** 0.536%

**Q.** With `Cc1ccc2[nH]c(CO[C@H]3CN(c4ccc(C#N)cn4)C[C@H]3F)nc2c1` as the compound, how does the Percent Effect read?
**A.** 78.4%

**Q.** For `Cc1ccccc1CN1C[C@@H](C(=O)N2CCCCO2)C[C@H]2OCC[C@H]21`, which Percent Effect is on record?
**A.** -6.2%

**Q.** For `COCCNC(=O)[C@H]1C[C@@H]2CCN(c3ccncn3)C[C@H]2O1`, which Percent Effect is on record?
**A.** -14.9%

**Q.** For `Cc1ccc(CN2C[C@@H]3CCN(Cc4ccncc4)C(=O)[C@H]3C2)s1`, which Percent Effect is on record?
**A.** 54%

**Q.** `c1ccc(CO[C@H]2C[C@@H]3CN(Cc4cncnc4)C[C@@H]3C2)cc1` was tested. Which Percent Effect did it give?
**A.** -9.01%

**Q.** How did the Percent Effect turn out when `Cc1nc(CN2CCO[C@@H]3CN(Cc4ccccn4)CC[C@@H]3C2)cs1` was run?
**A.** -1.41%

**Q.** With `O=C(c1ccnnc1)N1CCN2C[C@H](OCc3ccccn3)C[C@H]2C1` as the compound, how does the Percent Effect read?
**A.** 0.376%

**Q.** For `COCCN1CC[C@@H]2CN(Cc3nccn3C)C[C@@H]2C1`, which Percent Effect is on record?
**A.** 3.59%

**Q.** With `O=C1CC[C@H]2[C@H](CCN2C(=O)C2CCOC2)N1Cc1ccncc1` (stereo not given in full) as the compound, how does the Percent Effect read?
**A.** 0.241%

**Q.** With `c1cncc(COCC2CC[C@H]3[C@H]2OCCN3Cc2ccoc2)c1` (stereo not given in full) as the compound, how does the Percent Effect read?
**A.** 3.35%

**Q.** With `COc1cc(CN2CCCCCC2c2cccs2)cc(OC)c1OC` (stereo not given) as the compound, how does the Percent Effect read?
**A.** 1.65%

**Q.** With `Cc1cccc(CN2CCCC[C@H]3CN(c4ncccn4)C[C@H]32)c1` as the compound, how does the Percent Effect read?
**A.** 3.15%

**Q.** With `CN(C)C(=O)N1CCC[C@]2(C(=O)N(C)C)CN(c3ccccn3)C[C@@H]2C1` as the compound, how does the Percent Effect read?
**A.** -16.1%

**Q.** `CN(C)C(=O)[C@@H]1C[C@@H]2CCN(Cc3ccncc3)C[C@@H]2O1` was tested. Which Percent Effect did it give?
**A.** 7.41%

**Q.** `CC(C)CN1C(=O)CC[C@H]2CN(Cc3ncc[nH]3)CC[C@H]21` was tested. Which Percent Effect did it give?
**A.** -3.16%

**Q.** `O=C(CCc1ccccc1)N1C[C@H]2CCN[C@H]2C1` was tested. Which Percent Effect did it give?
**A.** 0.746%

**Q.** For `O=C(CN1C[C@H]2CC[C@@H]1CN(Cc1ccccn1)C2)Nc1ccccc1`, which Percent Effect is on record?
**A.** -28.1%

**Q.** Which Percent Effect does the source give for `CCc1ccc(CN2C[C@@H]3COC[C@H](NS(C)(=O)=O)[C@@H]3C2)o1` here?
**A.** -9.73%

**Q.** Which Percent Effect does the source give for `O=C(c1ccoc1)N1CCO[C@@H]2CNC[C@@H]21` here?
**A.** -6.03%

**Q.** Which Percent Effect does the source give for `O=C(C1=CCCC1)N1C[C@@H]2COC[C@]2(COCC2CC2)C1` here?
**A.** -3.2%

**Q.** `CNC(=O)[C@H]1C[C@@H]2CN(C(=O)Nc3ccccc3)C[C@H]1O2` was tested. Which Percent Effect did it give?
**A.** -3.31%

**Q.** `Fc1cnc(N2CCO[C@H]3[C@H](OCCN4CCCC4)CC[C@@H]32)nc1` was tested. Which Percent Effect did it give?
**A.** -0.916%

**Q.** For `CC1=CC[C@@H]2CN(C(=O)c3ccc(-c4nc[nH]n4)cc3)C[C@@H]2C1`, which Percent Effect is on record?
**A.** -12.9%

**Q.** `Cc1nc(-c2ccc(CC(=O)N3CCNC(=O)C3)cc2)cs1` was tested. Which Percent Effect did it give?
**A.** -0.00295%
